The campaign covered roughly 69,000 compounds. About 8,600 (12%) showed an effect of 50% or more. Only a selection was taken, and strong results are over-represented in it overall.

This assay concerns Plasmodium berghei. Nature of the assay: Screen against P. berghei liver stage (PbLuc), transformed with Luciferase, at 10uM. It is filed as functional, HepG2. The following applies: tested at 10 uM.
In the case of `CC(=O)N(C)CC(=O)Nc1cnc(-n2ccnc2)nc1`, the INHIBITION was determined as 41.2%.
To `CC(=O)c1cnc(NCCN2CCCC2)nc1C` belongs 33.1%.
Under `CC(C)CN1CCCC1c1ccc(C(=O)Nc2cc[nH]n2)s1` (stereo not given) stands 22.3%; under `N#Cc1ccc(Cl)cc1NCC1CC1`, 47.7%.
As for `CCS(=O)(=O)CC(=O)Nc1ccccc1N1CCc2ccccc21`, the INHIBITION was 63.3%.
Under `O=C(NCC1CCS(=O)(=O)C1)N(Cc1ccncc1)C1CC1` (stereo not given) stands -1.15%; under `CCn1cnnc1CNC(=O)N1CCCCCC1`, -8.11%; under `Cc1ccc(NC(=O)N2CCC3(CCC(C(=O)N(C)C)O3)CC2)cc1` (stereo not given), 46.6%.
Under `Cn1cc(C2CCCN2C(=O)CCc2cnn(-c3ccccc3)c2)cn1` (stereo not given) stands 5.03%.
To `CN(C(=O)c1ccccc1NCC(=O)O)C(C1CC1)C1CC1` belongs 25.8%; to `NS(=O)(=O)c1cccc(CNc2nccc(C(F)(F)F)n2)c1`, -14.6%; to `COc1cc(CNCc2ccc(C(C)O)cc2)cc2c1OCO2` (stereo not given), 49.3%.
In the case of `Cc1noc(C2CCCCN2C(=O)NC2CCCC2)n1` (stereo not given), the INHIBITION stood at -43.4%.
To `CCCc1nc(CN2CCOC(Cn3cncn3)C2)cs1` (stereo not given) belongs 5.9%; to `Cc1cnc(C(=O)N2C[C@H]3CN(Cc4cccnc4)C[C@H]3C2)cn1`, -6.21%.
As for `COC1CCN(C(=O)C2CC(=O)N(c3ccccc3Br)C2)CC1` (stereo not given), the INHIBITION was 61.7%.
Under `CC(C)Oc1ccc(C(=O)N2CC[C@H](O)[C@@H](n3ccnc3)CC2)cc1` stands 26.3%; under `CCN(CC)Cc1cc(=O)n2c(n1)CN(C(=O)c1ccc[nH]1)CCC2`, 58.4%.
For `CC(NC(=O)c1cc(-c2cccc(Cl)c2)no1)C(=O)N1CCCC1` (stereo not given), the INHIBITION was 86.9%.
Take `N[C@@H]1c2ccccc2C2(CCN(C(=O)c3ccc(Cl)cn3)CC2)[C@H]1O`: the INHIBITION amounted to 37.1%.
To `c1cn(-c2ccc(N3CCC(NC4CC4)CC3)cc2)cn1` belongs 56.2%.
Consider `O=C(NC1CCC(N2C(=O)CCC2=O)CC1)c1c[nH]c2ccccc12` (stereo not given), for which the INHIBITION is 76.7%.
To `CN(Cc1ccccc1)CC1(O)CCCN(CC(C)(C)C)C1=O` (stereo not given) belongs 51.8%; to `O=C(NCC(=O)N1CCCC1Cc1cccc(F)c1)C1CCCC1` (stereo not given), 7.19%.
Under `O=C(NCC(Cc1cccc(F)c1)N1CCCC1=O)C1CCCC1` (stereo not given) stands 0.923%; under `CNc1cncc(C2CCCN2S(=O)(=O)c2ccccc2)n1` (stereo not given), -46.6%.
Under `Fc1ccccc1Oc1nccnc1C1CCN(C2CCOCC2)CC1` stands 25.8%; under `CN1CCN(c2cc(Sc3cccs3)nc(N)n2)CC1CCO` (stereo not given), 50.2%; under `Cc1ccc(CN2CC[C@H]3CO[C@H](CN4CCCC4)[C@H]3C2)o1`, 7.7%.
For the molecule `CN1CCN(C(=O)c2cncc(CC3CCCN(C)C3)c2)CC1` (stereo not given), the INHIBITION is recorded as 37%.

These data come from ChEMBL document CHEMBL4513216, “Probing the Open Global Health Chemical Diversity Library for Multistage-Active Starting Points for Next-Generation Antimalarials” (ACS Infect Dis, 2020).
